INHIBITION data for 70 compounds are collected here from ChEMBL document CHEMBL4513216, “Probing the Open Global Health Chemical Diversity Library for Multistage-Active Starting Points for Next-Generation Antimalarials” (ACS Infect Dis, 2020).

Structures are written as SMILES. Among all 68,000 compounds or so, about 2,700 (4%) showed an effect of 50% or more. For the sample, strong results were picked, then their nearest neighbours and some compounds at random.

The test deals with Plasmodium berghei. Kind of test: Screen against P. berghei liver stage (PbLuc), transformed with Luciferase, at 2uM. It is filed as functional, HepG2. The conditions noted are these: tested at 2 uM.
Turning to `Cc1cncc(C(=O)N2CC[C@@]3(C[C@H](NS(C)(=O)=O)CCO3)C2)c1`, the INHIBITION was 17.83%.
For the compound `CC(C)c1nc(C2CCCN2C(=O)c2ccc(N(C)C)nn2)no1` (stereo not given), the INHIBITION is given as -9.66%.
In the case of `Cn1ccnc1CCNS(=O)(=O)c1ccc(Br)cc1`, the INHIBITION came out at -16.21%.
Next, `CCCc1cc(CN(C)C2CSCCSC2)n[nH]1`: -71.03%; `CC(=O)NCCC1CCCCN1S(=O)(=O)c1cccc(Cl)c1` (stereo not given): -12.13%.
Turning to `Cc1cc(S(=O)(=O)NCC(C)(O)CN(C)C)c(F)cc1F` (stereo not given), the INHIBITION is 8.05%.
In the case of `COc1ccc2c(c1)CCCC2CC(=O)NCC(C)(C)C(=O)O` (stereo not given), the INHIBITION is given as 53.98%.
As for `CC1CCN(C(=O)[C@@H]2CC[C@@H]3[C@@H](CCN3c3ncc(F)cn3)O2)CC1`, the figure is 3.63%; as for `CN(C)C(=O)[C@H]1CCS(=O)(=O)[C@@H]2CN(c3ncc(F)cn3)C[C@H]12`, 32.26%.
As to `Cc1ccc2nc(C3CCCN3Cc3scnc3C)[nH]c2c1` (stereo not given), the INHIBITION is given as 47.23%.
As to `Cc1noc(C)c1CN(C)C(=O)Cn1c(=O)n(C)c2ccccc21`, the INHIBITION is -43.5%.
Consider `CS(=O)(=O)NCc1n[nH]c2c1CCN(C(=O)c1ccsc1)C2`, for which the INHIBITION is 19.56%.
As for `COCC(O)CN(C)C(=O)NC1CCN(Cc2ccccn2)CC1` (stereo not given), the figure is 54.85%.
For the compound `Cc1nnc(C(C)N(C)Cc2c(C)nn(-c3ccccc3)c2C)o1` (stereo not given), the INHIBITION is on record as 52.08%.
As to `CCc1cc(NCCC(F)(F)F)nc(N2CCOCC2)n1`, the INHIBITION was 35.15%.
`CC(C)c1nc(C2CCCN2Cc2ccccc2C#N)no1` (stereo not given): the INHIBITION is recorded as -17.71%.
Next, `CC(C)NC(=O)C1CN(C(=O)c2ccccc2)CC12CCOCC2` (stereo not given): 34.48%.
As to `CN(C)C[C@H]1OC[C@@H]2CCN(C(=O)c3cccn3C)C[C@@H]21`, the INHIBITION is listed as 8.65%.
Next, `CS(=O)(=O)N1CCOCC2(CN(Cc3ccc(F)cc3)CCO2)C1` (stereo not given): -64.46%.
As to `CC(C)n1cnc2c(N3CCCC3)nc(C3CCNCC3)cc21`, the INHIBITION is 14.39%.
On to `CC(C)(C)C(=O)NS(=O)(=O)c1ccc(C#N)c(C(F)(F)F)c1`, for which the INHIBITION worked out at 1.52%.
On to `CC(=O)N(CCc1nc(-c2cc(C(N)=O)oc2C)cs1)C(C)C`, for which the INHIBITION is listed as 10.22%.
Turning to `COc1ccccc1C(C)CC(=O)N1CCCS1(=O)=O` (stereo not given), the INHIBITION was found to be -29.82%.
As for `COc1cccc(-n2nnc(C(=O)N3CCCC3)c2C)c1`, the INHIBITION was -32.49%.
As for `O=C(NCc1ccccn1)[C@@H]1CC[C@@H]2[C@@H](CCN2c2ncc(F)cn2)O1`, the INHIBITION is recorded as 21.77%.
On to `CC1=N[C@@]2(CC[C@@H]3CN(Cc4ccc(C)cc4)C[C@@H]32)C(=O)N1CC1CC1`, for which the INHIBITION was 41.38%.
As for `CC(C)Cc1cc(NC(=O)c2ccccc2)n(C)n1`, the INHIBITION is listed as 49.9%.
Consider `Cc1noc([C@H]2C[C@H]3OCC[C@H]3N(Cc3ccncc3)C2)n1`, for which the INHIBITION turned out to be 29.81%.
`Cc1c(Cl)cccc1S(=O)(=O)N1CCC2(CC1)OCCS2`: the INHIBITION came to -21.09%.
As for `Cc1ocnc1C(=O)N1CCC2(CC1)c1nc[nH]c1CCN2CC(C)C`, the figure is 52.83%.
As to `CN(C[C@@H]1CCC[C@@H]2CN(Cc3cccnc3)C[C@@H]21)C1CC1`, the INHIBITION worked out at 61.09%.
As for `CCOCc1nn(CC2CC2)c2c1CN(Cc1cccs1)CC2`, the INHIBITION was 34.93%.
Next, `Nc1cc2c(nn1)CCN(C(=O)c1csc(-c3ccco3)n1)C2`: 64.9%; `O=C(c1cocn1)N1C[C@H]2CCC[C@@]2(COc2ccccn2)C1`: -14.27%.
Consider `N#Cc1cccc(N2CCC3(CCC(=O)N(CC4CCCO4)C3)CC2)n1` (stereo not given), for which the INHIBITION is recorded as -41.11%.
`CCn1ccc(NC(=O)C2CCC(=O)N2Cc2ccc(C)o2)n1` (stereo not given): the INHIBITION is 45.14%.
Next, `COCc1cccc(NC(=O)NCCCN(C)S(C)(=O)=O)c1`: 30.98%.
Turning to `Cc1nnc(SCCNc2cc(C3CC3)ncn2)s1`, the INHIBITION was 12.17%.
Next, `Cc1ccsc1CN1CCc2c(nc(N3CCCCC3C)[nH]c2=O)C1` (stereo not given): -17.99%; `Cc1cnc(CN(C)C2CCN(CCCc3cnn(C)c3)C2)o1` (stereo not given): 8.42%; `O=C(C1CC1)N1CCN(C(=O)CSc2ccccn2)[C@H]2CS(=O)(=O)C[C@H]21`: -32.88%.
As for `CCc1nc(CN2CCN(C(=O)c3cc(C)no3)CC2)cs1`, the figure is 36.73%; as for `COCCn1c2c(ccc1=O)CCN(C(=O)CC1CC1)CC2`, -13.68%.
For `O=C1CCC2(CCCN(Cc3ccccc3F)C2)N1CC1CC1` (stereo not given), the INHIBITION is 70.48%.
`CC(C)(C)C(=O)N1CCCC1(C(=O)N1CCCC1)c1cnccn1` (stereo not given): the INHIBITION is 33.56%.
Regarding `O=C(CCn1ncc2c(Cl)cccc21)NCC1CC1`, the INHIBITION is listed as 20.8%.
In the case of `CCc1cc(NCCN2CCNC2=O)n2nccc2n1`, the INHIBITION is recorded as 25.69%.
`Cc1occc1C(=O)N1CCn2c(COCC3CC3)cnc2C1C` (stereo not given): the INHIBITION was -5.65%.
Turning to `Cc1nc(C)c(CC(=O)N2C[C@@H](C(=O)O)[C@H](c3ccncc3)C2)s1`, the INHIBITION worked out at 56.78%.
As to `CC(C(=O)NCc1ccnc(OC2CCCC2)c1)n1cncn1` (stereo not given), the INHIBITION was -5.34%.
For `CN(CCn1nc2ccccn2c1=O)CC(=O)NC1CC1`, the INHIBITION was 16.6%.
For `C[C@@H]1CN(Cc2ccc(-c3ccncc3)cc2F)CC(C(N)=O)O1` (stereo not given in full), the INHIBITION was determined as -11.35%.
As for `CCC(O)CN1CCN(C(=O)CCSC)CC1` (stereo not given), the figure is -38.59%; as for `CCc1nnc2n1CCN(C(=O)c1cc3ccc(C)cc3[nH]1)C2`, 58.05%.
For the compound `O=C(O)CSc1nnc(-c2cn[nH]c2)n1-c1ccccc1C(F)(F)F`, the INHIBITION is on record as 71.98%.
For `CCN1CC(C(=O)NCCCc2nc(C)c(C)s2)CC1=O` (stereo not given), the INHIBITION turned out to be 72.05%.
With `Cc1cccc(C(=O)NCCCN2CCc3ccccc3C2)c1C`, the INHIBITION is 28.88%.
Turning to `CN1CCCCC[C@@H]2[C@@H]1[C@H](c1ccccc1)CN2C(=O)c1cccnc1`, the INHIBITION is recorded as 31.28%.
Turning to `CCOc1cccnc1C(=O)N1CC=C(c2ccc(O)cc2)CC1`, the INHIBITION is listed as 7.46%.
For `CCc1nnc2n1CCN(Cc1csc(-c3cnn(C)c3)n1)C2`, the INHIBITION was -4.69%.
Regarding `CC(C)c1nn(C)c(N(C)C)c1CNCCC(=O)NC1CCCC1`, the INHIBITION is given as -0.64%.
Next, `COc1cc(C2c3c(n[nH]c3C)N=C3COC(=O)C32)cc2c1OCO2` (stereo not given): -41.64%; `CN1CCN(C(=O)C2(S(C)(=O)=O)CCCC2)Cc2ccccc21`: -21.76%.
As to `Cc1nc(-c2ccsc2)ccc1C(=O)NCCCN1CCOCC1`, the INHIBITION is reported as -10.47%.
Next, `NC(=O)CN1CCCCC1c1nc(N)ncc1-c1cccc(F)c1` (stereo not given): 18.64%; `O=C1NC2(CCN(C(=O)N3CCOCC3)CC2)CC1c1cccnc1` (stereo not given): 78.29%; `CC(=O)N1CCC(c2ccnc(Nc3cnccn3)n2)C1` (stereo not given): 28.45%.
For `CCS(=O)(=O)N1CCc2nc(N3CCOCC3)nc(N(C)C)c2CC1`, the INHIBITION is reported as 21.57%.
`CC(C)N(CCCNC(=O)C1CCCN(C(N)=O)C1)S(C)(=O)=O` (stereo not given): the INHIBITION is listed as 26.18%.
As for `CCn1cc(S(=O)(=O)Nc2ccc3[nH]c(C4CCC4)nc3c2)cn1`, the figure is -16.18%.
